Measurements as given in PubChem BioAssay (Tox21).
Values joined by “and” are separate entries in the source; they are usually repeats but may differ in a detail not shown here. Identical values can stand only once. Inconclusive results are not listed. Entries that show only a call come without a potency. Active and inactive are the calls of the source. Unless noted, calls follow the shape of the dose curve; as a rule, active = well fitted curve in the direction sought with a large enough effect in the repeat runs; inconclusive = weak or mixed curves; inactive = no such curve, though single readings can be large; an effect the other way counts as inactive or inconclusive.

Key:
[1] = qHTS assay to identify small molecule agonists of the peroxisome proliferator-activated receptor delta (PPARd) signaling pathway - cell viability counter screen (AID 743211); also: nearly all actives have a fitted effect of over 55% in size
How it was run: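 Counter screen for cytotoxicity run in parallel with the PPARd reporter screen. Beta-lactamase reporter HEK293H cells exposed to compounds 17 h; ATP-based CellTiter-Glo luminescence quantified viability.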

[2] = molecular target: Peroxisome proliferator-activated receptor delta (Homo sapiens) (UniProt Q03181); assay: qHTS assay to identify small molecule agonists of the peroxisome proliferator-activated receptor delta (PPARd) signaling pathway (AID 743212; calls by dose curve; also: potency is read from the fitted curve at half-maximal effect)
Sequence of Peroxisome proliferator-activated receptor delta (Homo sapiens) (Q03181 whole entry, looked up): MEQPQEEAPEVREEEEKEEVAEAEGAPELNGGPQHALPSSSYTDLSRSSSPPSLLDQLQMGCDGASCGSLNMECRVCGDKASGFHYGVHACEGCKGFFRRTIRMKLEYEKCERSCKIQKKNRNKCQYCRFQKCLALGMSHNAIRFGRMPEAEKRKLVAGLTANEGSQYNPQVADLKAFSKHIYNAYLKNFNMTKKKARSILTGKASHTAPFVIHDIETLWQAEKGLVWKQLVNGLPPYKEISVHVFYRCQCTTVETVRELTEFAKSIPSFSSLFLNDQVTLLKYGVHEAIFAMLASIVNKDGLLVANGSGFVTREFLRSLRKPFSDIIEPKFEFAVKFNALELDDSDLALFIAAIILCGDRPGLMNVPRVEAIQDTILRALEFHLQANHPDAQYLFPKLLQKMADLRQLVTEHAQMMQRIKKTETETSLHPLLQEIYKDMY
How it was run: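 Quantitative high-throughput agonist screen in a HEK293H beta-lactamase reporter line under UAS control. Compounds in DMSO, at 37 C. Fluorescence read after 2 h with FRET substrate at room temperature.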

[3] = qHTS assay to identify small molecule antagonists of the peroxisome proliferator-activated receptor delta (PPARd) signaling pathway - cell viability counter screen (AID 743213); also: nearly all actives have a fitted effect of over 50% in size
How it was run: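 Same-well viability: cells pre-incubated 5 h, dosed with compound plus 300 nM L165041, kept 17 h at 37 C, FRET substrate 2 h RT, then CellTiter-Glo 30 min RT and luminescence.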

[4] = molecular target: Peroxisome proliferator-activated receptor delta (Homo sapiens) (UniProt Q03181); assay: qHTS assay to identify small molecule antagonists of the peroxisome proliferator-activated receptor delta (PPARd) signaling pathway (AID 743215; active = well fitted inhibition curve with a large enough effect in the signal ratio in the repeat runs, not every such curve was filed as active; the % refers to the signal ratio;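 also: cells stimulated with agonist L165041 at 300 nM final during compound exposure; series mostly up to about 62 µM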)
How it was run: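 Antagonist-mode beta-lactamase reporter screen: HEK293H cells with UAS-bla under PPARd control, stimulated by 300 nM L165041 (final) alongside test compound for 17 h at 37 C, then FRET fluorescence after 2 h substrate incubation.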

[5] = qHTS assay to identify small molecule agonists of the farnesoid-X-receptor (FXR) signaling pathway - cell viability counter screen (AID 743218); also: nearly all actives have a fitted effect of over 45% in size
How it was run: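 In GeneBLAzer FXR-UAS-bla HEK 293T cells, compounds act for 16 h at 37 C. Cell viability is then scored in the reporter wells by CellTiter-Glo, 30 min at RT, luminescence.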

[6] = qHTS assay to identify small molecule antagonists of the farnesoid-X-receptor (FXR) signaling pathway - cell viability counter screen (AID 743221; active = well fitted cell-killing curve with a large enough effect in the repeat runs, not every such curve was filed as active; also: nearly all actives have a fitted effect of over 50% in size)
How it was run: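 Multiplexed counter screen: viability of FXR-bla HEK 293T cells under agonist stimulation by chenodeoxycholic acid (50 uM, final) and test compound for 16 h at 37 C, measured by CellTiter-Glo luminescence in the reporter wells.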

[7] = molecular target: Bile acid receptor (Homo sapiens) (UniProt Q96RI1); assay: qHTS assay to identify small molecule antagonists of the farnesoid-X-receptor (FXR) signaling pathway (AID 743217; active = well fitted inhibition curve with a large enough effect in the signal ratio in the repeat runs, not every such curve was filed as active; the % refers to the signal ratio)
Sequence of Bile acid receptor (Homo sapiens) (Q96RI1 whole entry, looked up): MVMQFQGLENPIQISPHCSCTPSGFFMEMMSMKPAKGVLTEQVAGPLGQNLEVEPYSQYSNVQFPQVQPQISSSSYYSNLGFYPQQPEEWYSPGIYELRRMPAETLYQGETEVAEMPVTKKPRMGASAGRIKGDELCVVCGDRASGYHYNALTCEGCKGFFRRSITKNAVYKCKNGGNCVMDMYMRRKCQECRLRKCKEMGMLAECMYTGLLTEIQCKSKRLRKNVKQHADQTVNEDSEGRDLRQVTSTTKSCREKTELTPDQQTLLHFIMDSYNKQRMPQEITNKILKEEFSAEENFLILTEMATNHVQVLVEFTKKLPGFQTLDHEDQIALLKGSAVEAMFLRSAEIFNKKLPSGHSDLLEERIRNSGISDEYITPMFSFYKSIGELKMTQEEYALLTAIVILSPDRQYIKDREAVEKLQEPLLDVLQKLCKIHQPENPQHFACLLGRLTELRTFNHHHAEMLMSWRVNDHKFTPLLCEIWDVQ
How it was run: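 Beta-lactamase reporter under UAS control in HEK 293T cells; compound exposure 16 h at 37 °C in the presence of chenodeoxycholic acid (50 uM final); signal from B/G FRET substrate after 2 h at room temperature.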

[8] = molecular target: Vitamin D3 receptor (Homo sapiens) (UniProt P11473); assay: qHTS assay to identify small molecule agonists of the vitamin D receptor (VDR) signaling pathway (AID 743222; calls by dose curve)
Sequence of Vitamin D3 receptor (Homo sapiens) (P11473 whole entry, looked up): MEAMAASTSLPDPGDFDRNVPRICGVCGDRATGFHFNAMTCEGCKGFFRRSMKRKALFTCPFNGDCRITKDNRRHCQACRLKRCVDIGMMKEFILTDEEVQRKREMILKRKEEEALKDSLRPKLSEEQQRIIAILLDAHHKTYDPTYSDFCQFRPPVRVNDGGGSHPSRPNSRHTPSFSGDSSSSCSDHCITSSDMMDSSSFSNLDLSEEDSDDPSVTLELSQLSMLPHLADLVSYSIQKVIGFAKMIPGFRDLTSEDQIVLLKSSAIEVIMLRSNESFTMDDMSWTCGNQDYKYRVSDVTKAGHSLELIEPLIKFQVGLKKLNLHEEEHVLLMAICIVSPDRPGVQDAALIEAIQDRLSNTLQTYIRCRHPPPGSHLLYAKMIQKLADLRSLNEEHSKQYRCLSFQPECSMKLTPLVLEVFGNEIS
How it was run: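 Agonist activity measured in VDR-bla reporter cells. Exposure 16 h, 37C, 5% CO2; detection by B/G FRET substrate, 2 h RT.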

[9] = molecular target: Vitamin D3 receptor (Homo sapiens) (UniProt P11473); assay: qHTS assay to identify small molecule antagonists of the vitamin D receptor (VDR) signaling pathway (AID 743223; active = well fitted inhibition curve with a large enough effect in the signal ratio in the repeat runs, not every such curve was filed as active; the % refers to the signal ratio)
How it was run: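 Cells carrying a VDR-driven beta-lactamase reporter (VDR-bla) were co-treated with compound and 3 nM final 1alpha,25-dihydroxyvitamin D3 for 16 h at 37C; reporter activity was measured as FRET substrate fluorescence after 2 h at room temperature.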

[10] = molecular target: Bile acid receptor (Homo sapiens) (UniProt Q96RI1); assay: qHTS assay to identify small molecule agonists of the farnesoid-X-receptor (FXR) signaling pathway (AID 743220; active = well fitted activation curve with a large enough effect in the signal ratio in the repeat runs, not every such curve was filed as active; the % refers to the signal ratio; also: potency is read from the fitted curve at half-maximal effect)
How it was run: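 Beta-lactamase reporter under UAS control in GeneBLAzer FXR HEK 293T cells (5000/well) measured with LiveBLAzer FRET substrate after 2 h at room temperature. Compound exposure lasted 16 h at 37C.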

| SMILES | Potency [1] | Potency [2] | Potency [3] | Potency [4] | Potency [5] | Potency [6] | Potency [7] | outcome [8] | Potency [9] | Potency [10] |
| --- | --- | --- | --- | --- | --- | --- | --- | --- | --- | --- |
| O=C(O)C1=NN(c2ccc(S(=O)(=O)O)cc2)C(=O)C1 | inactive | inactive | inactive | inactive | inactive | inactive | – | – | – | – |
| OCc1ccc(Cl)cc1Cl | inactive | inactive | inactive | inactive | inactive | inactive | inactive | inactive | inactive | – |
| CCCCC(CC)COC(=O)c1ccc(C(=O)OCC(CC)CCCC)cc1 (stereo not given) | inactive | inactive | inactive | inactive | inactive | inactive | inactive | – | – | inactive |
| CCCCCCCCC(=O)O | inactive | inactive | inactive | inactive | inactive | inactive | – | – | – | – |
| CC(=O)CC(=O)N(C)C | inactive | inactive | inactive | inactive | inactive | – | inactive | inactive | inactive | inactive |
| Cc1ncc(CO)c(CO)c1O | inactive | inactive | inactive | inactive | inactive | inactive | inactive | inactive | inactive | inactive |
| NC(=O)NC(N)=O | inactive | inactive | inactive | inactive | inactive | – | – | – | – | – |
| COCN(COC)c1nc(N(COC)COC)nc(N(COC)COC)n1 | inactive | inactive | inactive | inactive | inactive | inactive | inactive | inactive | inactive | inactive |
| CN=C(NC#N)NCCSCc1nc[nH]c1C | inactive | inactive | inactive | inactive | inactive | inactive | inactive | inactive | inactive | inactive |
| Cc1nnc(NS(=O)(=O)c2ccc(N)cc2)s1 | inactive | inactive | inactive | inactive | inactive | inactive | – | inactive | – | – |
| CN1Cc2c(N)cccc2C(c2ccccc2)C1 (stereo not given) | inactive | inactive | inactive | inactive | inactive | inactive | – | – | – | – |
| Cc1ccc([N+](=O)[O-])cc1N | inactive | inactive | inactive | inactive | inactive | inactive | inactive | inactive | inactive | inactive |
| COC(=O)CCCCC(=O)OC | inactive | inactive | inactive | inactive | inactive | inactive | inactive | inactive | inactive | inactive |
| CCCCCCC(=O)O | inactive | inactive | inactive | inactive | inactive | – | inactive | inactive | inactive | inactive |
| CCOC(=O)c1ccc(O)cc1 | inactive | inactive | inactive | inactive | inactive | inactive | inactive | inactive | inactive | inactive |
| CCc1cccc(O)c1 | inactive | inactive | inactive | inactive | inactive | – | inactive | inactive | inactive | inactive |
| C1CCCNCC1 | inactive | inactive | inactive | inactive | inactive | inactive | – | – | – | – |
| Cc1ccc(C(C)C)cc1 | inactive | inactive | inactive | inactive | inactive | – | inactive | inactive | inactive | inactive |
| CCOC(=O)CC(=O)OCC | inactive | inactive | inactive | inactive | inactive | inactive | inactive | inactive | inactive | inactive |
| CC(C=O)Cc1ccc(C(C)(C)C)cc1 (stereo not given) | inactive | inactive | inactive | inactive | inactive | inactive | inactive | inactive | – | inactive |
| Nc1cccc(C(F)(F)F)c1 | inactive | inactive | inactive | inactive | inactive | – | inactive | – | – | inactive |
| CCn1cc(C(=O)O)c(=O)c2cc3c(cc21)OCO3 | inactive | inactive | inactive | inactive | inactive | inactive | inactive | inactive | inactive | inactive |
| O=C1OC(=O)c2c(Cl)c(Cl)c(Cl)c(Cl)c21 | inactive | inactive | inactive | inactive | inactive | inactive | inactive | – | – | inactive |
| Cc1cc(C)c(O)c(C)c1 | inactive | inactive | inactive | inactive | inactive | inactive | inactive | – | – | inactive |
| CC(COCC(C)OC(=O)c1ccccc1)OC(=O)c1ccccc1 (stereo not given) | inactive | inactive | inactive | inactive | inactive | – | inactive | inactive | inactive | inactive |
| C=C1C[C@]23C[C@@]1(O)CC[C@H]2[C@@]12C=C[C@H](O)[C@@](C)(C(=O)O1)[C@H]2[C@@H]3C(=O)O | inactive | inactive | inactive | inactive | inactive | – | inactive | inactive | inactive | inactive |

| SMILES | Potency [1] | Potency [2] | Potency [3] | Potency [4] | Potency [5] | Potency [6] | Potency [7] | outcome [8] | Potency [9] | Potency [10] |
| --- | --- | --- | --- | --- | --- | --- | --- | --- | --- | --- |
| Cc1cc(CC(=O)O)n(C)c1C(=O)c1ccc(Cl)cc1 | inactive | inactive | inactive | inactive | inactive | – | inactive | inactive | inactive | inactive |
| CC(C)(CO)CO | inactive | inactive | inactive | inactive | inactive | – | – | – | – | – |
| CCc1cccc(CC)c1N | inactive | inactive | inactive | inactive | inactive | inactive | – | – | – | – |
| CC(=O)OCCC(C)C | inactive | inactive | inactive | inactive | inactive | inactive | – | – | – | – |
| OB(O)O | inactive | inactive | inactive | inactive | inactive | inactive | inactive | inactive | inactive | inactive |
| COc1ccc2cc3[n+](cc2c1OC)CCc1cc2c(cc1-3)OCO2 | inactive | inactive | inactive | inactive | inactive | – | inactive | – | inactive | inactive |
| CC(=O)OC/C=C(\C)CCC=C(C)C | inactive | inactive | inactive | inactive | inactive | inactive | – | – | – | – |
| Cc1ccccc1Cl | inactive | inactive | inactive | inactive | inactive | inactive | inactive | inactive | inactive | inactive |
| C=C(CC(=O)O)C(=O)O | inactive | inactive | inactive | inactive | inactive | inactive | inactive | inactive | inactive | inactive |
| Cc1ccc(Cl)cc1 | inactive | inactive | inactive | inactive | inactive | inactive | inactive | inactive | inactive | inactive |
| NC(=O)c1ncn([C@@H]2O[C@H](CO)[C@@H](O)[C@H]2O)n1 | inactive | inactive | inactive | inactive | inactive | – | – | – | – | – |
| O=C1CCCCCCCCCCC1 | inactive | inactive | inactive | inactive | inactive | inactive | – | – | – | – |
| CCCCCCCCO | inactive | inactive | inactive | inactive | inactive | inactive | – | inactive | inactive | – |
| COc1c(Cl)ccc(Cl)c1C(=O)O | inactive | inactive | inactive | inactive | inactive | – | – | inactive | inactive | – |
| CC(=O)OC(C)(C)C1CC=C(C)CC1 (stereo not given) | inactive | inactive | inactive | inactive | inactive | – | – | inactive | inactive | – |
| CC(=O)C(C)C | inactive | inactive | inactive | inactive | inactive | inactive | – | inactive | inactive | – |
| COC(=O)/C=C\C(=O)OC | inactive | inactive | inactive | inactive | inactive | inactive | – | inactive | inactive | – |
| CCCCCNCCCCC | inactive | inactive | inactive | inactive | inactive | – | – | inactive | inactive | – |
| C=CC(C)(C)C | inactive | inactive | inactive | inactive | inactive | inactive | – | inactive | inactive | – |
| Cc1cccc(C)c1[N+](=O)[O-] | inactive | inactive | inactive | inactive | inactive | – | – | inactive | inactive | – |
| OCC(CO)(CO)CO | inactive | inactive | inactive | inactive | inactive | – | – | inactive | inactive | – |
| Cc1ccc(C)c(S(=O)(=O)O)c1 | inactive | inactive | inactive | inactive | inactive | – | – | inactive | inactive | – |
| N[C@@H](Cc1cc(I)c(Oc2ccc(O)c(I)c2)c(I)c1)C(=O)O | inactive | inactive | inactive | inactive | inactive | inactive | – | inactive | inactive | – |
| Nc1nc(N)c2nc(-c3ccccc3)c(N)nc2n1 | inactive | 24.5 µM (active) and 23.7 µM (active) | inactive | – | inactive | inactive | – | – | – | 49.5 µM (active) and 21.1 µM (active) |
| COc1ccc(N)c(OC)c1 | inactive | inactive | inactive | – | inactive | inactive | – | inactive | inactive | – |
